Here are results for 1 compound from PubChem BioAssay AID2552 (National Center for Advancing Translational Sciences (NCATS), 2010).

Activity calls are given as the source filed them. No rule for the calls is given here.

Thyroid hormone receptor beta (Homo sapiens), sequence (P10828 whole entry, looked up, the tested form may be a part): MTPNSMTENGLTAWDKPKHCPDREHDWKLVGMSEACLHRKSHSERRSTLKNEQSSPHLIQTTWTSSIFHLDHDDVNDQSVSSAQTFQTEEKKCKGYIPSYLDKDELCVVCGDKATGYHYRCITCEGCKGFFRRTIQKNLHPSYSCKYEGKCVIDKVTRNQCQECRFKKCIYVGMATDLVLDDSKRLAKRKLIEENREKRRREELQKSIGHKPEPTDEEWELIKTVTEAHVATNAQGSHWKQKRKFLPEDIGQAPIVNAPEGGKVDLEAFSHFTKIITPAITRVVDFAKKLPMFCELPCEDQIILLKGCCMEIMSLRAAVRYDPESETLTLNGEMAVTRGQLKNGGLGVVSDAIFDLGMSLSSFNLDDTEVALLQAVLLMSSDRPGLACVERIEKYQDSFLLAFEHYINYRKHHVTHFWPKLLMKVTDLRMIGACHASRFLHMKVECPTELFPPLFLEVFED

The target in the assay is Thyroid hormone receptor beta (Homo sapiens) (UniProt P10828). The assay can be described thus: Irreversible Binding Assay for Inhibitors of the Interaction of Thyroid Hormone Receptor and Steroid Receptor Coregulator 2. As to conditions: TRb LBD-SRC2 peptide FP after dialysis, at 100 µM. From the text:
NIH Molecular Libraries Probe Production Network [MLPCN] NIH Chemical Genomics Center [NCGC] MLPCN Grant: DK058080 Assay Provider: R. Kip Guy, St. Jude Children's Research Hospital NCGC Assay Overview: Thyroid receptor (TR) regulates many homeostatic processes including basal metabolism, cardiovascular function, body weight, and lipid trafficking. TR modulators are potential therapeutics for obesity and hyperlipidemias but current thyroid analogs have undesirable side effects, particularly cardiac stimulation. To identify whether inhibitors irreversibly block the interaction of TR with the steroid receptor coregulator 2 (SRC2), a fluorescence polarization assay was used (Arnold et al., 2006). […]
NCGC Assay Protocol Summary: One milliliter TRb (1 uM) was incubated with DMSO (4 %), SRC2-2 peptide (100 uM) or compound (100 uM) for 3 hr in assay buffer (20 mM Tris hydrochloride, pH 7.4, 100mM NaCl, 10% glycerol, 1mM EDTA, 0.01% NP-40, 1mM DTT, 1uM T3 and 4% DMSO). […] The protein samples were concentrated using a 10K spin filter column (Amicon Ultra, Millipore) and then quantified by Bradford analysis. For each sample, 20 uL assay buffer containing 2 uM TRb and 40 nM SRC2 Texas Red probe was incubated in a 384 well plate for 3 hr at ambient temperature and read by an Envision (Perkin Elmer) to detect fluorescence polarization of SRC2-2 Texas Red (555 nm excitation and 632 nm emission). […]
`CC1(C)C2CCC1(C)C(NC(=O)COC(=O)c1ccc(S(C)(=O)=O)c([N+](=O)[O-])c1)C2` (stereo unspecified): the activity change, negative = inhibition was -96% (active).
